Compounds with a hit are over-represented: about 3.3% of the library has one in this group of screens.
Cl transport mod: modulators of human KCC2 chloride dependent transport | AID 1456 | KCC2 cells, thallium flux FluoZin-2 fluorescence | actives 2.2% (n = 190,000) | Q9H2X9 | B-score of Tl+ flux slope (higher = more flux/activation; lower = inhibition) at 10 µM;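 active means thallium flux slope and its plate-corrected score both differing from the plate sample mean at a set confidence after two filtering rounds, in either direction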;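 further: slope of fluorescence scaled to starting intensity during 10 to 20 s after thallium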
Target sequence (Q9H2X9 whole entry, looked up): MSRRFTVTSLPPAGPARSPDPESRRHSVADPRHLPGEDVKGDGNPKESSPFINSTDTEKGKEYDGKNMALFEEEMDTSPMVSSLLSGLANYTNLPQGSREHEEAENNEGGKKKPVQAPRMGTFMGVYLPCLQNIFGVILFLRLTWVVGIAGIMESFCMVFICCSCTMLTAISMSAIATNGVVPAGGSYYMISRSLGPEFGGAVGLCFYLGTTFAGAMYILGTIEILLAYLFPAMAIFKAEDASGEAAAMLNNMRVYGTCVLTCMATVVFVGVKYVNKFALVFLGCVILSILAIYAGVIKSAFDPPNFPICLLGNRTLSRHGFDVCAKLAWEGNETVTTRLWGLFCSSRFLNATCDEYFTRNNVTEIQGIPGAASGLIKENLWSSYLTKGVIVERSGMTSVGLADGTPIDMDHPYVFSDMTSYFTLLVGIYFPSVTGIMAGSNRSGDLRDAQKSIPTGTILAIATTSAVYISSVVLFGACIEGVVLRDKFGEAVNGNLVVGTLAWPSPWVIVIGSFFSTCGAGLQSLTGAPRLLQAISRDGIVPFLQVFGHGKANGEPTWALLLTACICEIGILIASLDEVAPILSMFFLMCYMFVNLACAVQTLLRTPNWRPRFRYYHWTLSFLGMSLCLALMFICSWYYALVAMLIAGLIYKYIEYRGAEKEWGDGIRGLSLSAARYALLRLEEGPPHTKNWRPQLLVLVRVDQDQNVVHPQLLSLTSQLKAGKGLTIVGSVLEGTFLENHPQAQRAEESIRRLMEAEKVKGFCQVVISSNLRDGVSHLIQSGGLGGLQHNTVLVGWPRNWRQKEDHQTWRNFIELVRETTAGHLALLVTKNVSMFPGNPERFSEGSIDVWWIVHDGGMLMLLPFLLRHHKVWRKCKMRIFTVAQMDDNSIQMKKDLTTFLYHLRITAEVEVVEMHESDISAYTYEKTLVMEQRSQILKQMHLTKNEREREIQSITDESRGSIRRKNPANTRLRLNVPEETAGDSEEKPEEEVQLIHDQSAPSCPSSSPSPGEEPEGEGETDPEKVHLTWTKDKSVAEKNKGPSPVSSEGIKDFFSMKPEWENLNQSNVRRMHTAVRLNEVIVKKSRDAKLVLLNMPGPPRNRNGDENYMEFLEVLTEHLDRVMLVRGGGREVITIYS
Efflux pump mplx: inhibitors of Candida antifungal efflux pumps expressed in yeast. S. cerevisiae Candida pump triplex, Nile Red efflux. inhibition, % at 10 µM. actives 0.44% (n = 330,000);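 active means plate passing quality check with inhibition over a set limit, or well fluorescence over plate mean plus 4 SD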;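 further: Nile Red retained in pooled yeast measured as flow cytometry median fluorescence; 0% = buffer negative control and 100% = Enniatin B positive control; higher means more Nile Red kept so more efflux inhibition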
Calb FLC: C. albicans growth modulation with fluconazole. growth inhibition, % (no concentration beside the values). actives 0.57% (n = 300,000). C. albicans CaCi-2 (fluconazole-resistant clinical isolate) + fluconazole, Alamar Blue growth, 48 h. AID 1979;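 active means growth inhibition above about 58% in most replicates, limit read from the data, passing the limit was not always enough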;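 further: all wells also contain fluconazole at 8 µg/ml as a sub-toxic cotreatment; 0% = median of DMSO wells and 100% = median of geldanamycin control wells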
H9c2 protect: myocardial damage modulation in H9c2 cells. protection from H2O2 cell death, % at 20 µM. H9c2 cardiomyocytes, H2O2 injury protection, ATPLite, 2 h. actives 0.63% (n = 360,000);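 active means compounds giving at least 50% protection of heart cells from peroxide-induced death in the single-dose screen, raw or plate-pattern-corrected value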;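 further: 0% = DMSO wells with peroxide and 100% = DMSO wells without peroxide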
PHOSPHO1 block: blocks human PHOSPHO1 phosphatase activity; Q8TCT1; recombinant PHOSPHO1, absorbance phosphatase assay; inhibition, % at 13.3 µM; actives 1.1% (n = 290,000); in the data active means inhibition above about 60%
Numbers without * were called inactive; i = inactive; ? = inconclusive; · = no result given; ! = not active in a repeat.

SMILES	Cl transport mod	Efflux pump mplx	Calb FLC	H9c2 protect	PHOSPHO1 block
CCOc1cccc(C(=O)NC(=S)Nc2ccccc2)c1	19*	0	-51	-11	6
CCCOc1cccc(C(=O)Nc2cccnc2)c1	·	0	110*	-5	7
O=C(NCCO)/C(=C\c1ccco1)NC(=O)c1cccs1	0.065	0	2	-6	28
COc1ccc(Sc2ccccc2CN(C)C)cc1OC	0.46	0	3	-2	18
CC(C)CNC(=S)NNC(=O)CC(C)O (configuration not stated)	0.43	0	-17	-6	61*
CCSC1=N/C(=C\c2ccc(OC)cc2)C(=O)N1	-0.45	0	-3	-1	2
c1coc(-c2nnc3sc(-c4cccs4)nn23)c1	·	0	·	53*	-52
CCOc1ccc(/C=N/Nc2cc(N3CCOCC3)nc(C)n2)c(O)c1	·	0	31	78*	34
CC(=O)Nc1ccc(NC(=O)C(C)n2nc([N+](=O)[O-])c(Br)c2C)cc1 (configuration not stated)	·	0	-20	7	63*
CCOC(=O)N1CCN(C(=O)COC(=O)CNC(=O)c2ccc(C)cc2)CC1	·	0	1	2	·
C/C(N)=C(/C#N)C(=O)CSc1nncn1-c1ccccc1	-0.33	0	-1	6	68*
O=C(N/N=C/c1ccccn1)c1cc(-c2ccc(Cl)s2)[nH]n1	·	0	-2	59*	39
COc1ccccc1CNc1ccc(CNc2ncn[nH]2)cc1	0.63	0	-29	16	34
O=C(CN(Cc1ccccc1Cl)S(=O)(=O)c1ccc(Cl)cc1)N/N=C/c1ccc(C(=O)O)cc1	·	0	7	2	12
COc1ccc(-c2nnc(NC(=O)c3ccc4c(c3)OCCO4)o2)cc1	·	0	-1	23	34
COCCOC(=O)N/C=C\c1nc2ccccc2c(=O)[nH]1	-1.2	0	21	65*	3
O=C(CSc1nc2ccccc2n1CC(=O)NCc1ccccc1)NCc1ccco1	-1	0	-5	2	69*
CCCCn1c(CCn2nc(C)c(Br)c2C)n[nH]c1=S	-0.052	0	11	2	90*
CC(=C/c1ccc(C(C)C)cc1)/C=N/NC(=O)c1ccncc1	-0.17	0	?	58*	-7
COc1cc(NC(=O)[C@H](C)NC(=O)N2CCn3c2nc2ccccc23)cc(OC)c1	·	0	2	6	44
CC(C)(C)c1ccc(OCCC(=O)OCC(=O)N2c3ccccc3NC(=O)C2(C)C)cc1	·	0	2	-14	·
COc1ccc(-c2nc(C)c(C(C)=O)n2O)cc1[N+](=O)[O-]	0.5	0	52	-3	20
CC(=O)Nc1cc(-c2cccc(C(=O)N(C)C)c2)cn2c(-c3ccc(C(C)=O)cc3)cnc12	·	·	·	55*	·
Cc1nnc(NC(=O)c2cccc(S(=O)(=O)N3CC(c4ccccc4)CC3=O)c2)s1 (configuration not stated)	-3.2	0	28	0	-12
COc1ccc(-c2nnc3sc(-c4ccco4)nn23)cc1OC	0.61	0	-4	58*	-23
SMILES	Cl transport mod	Efflux pump mplx	Calb FLC	H9c2 protect	PHOSPHO1 block
Cc1cc(CNC(=O)Cn2nc(C)c([N+](=O)[O-])c2C)c2ccccc2n1	-0.16	0	3	-6	16
COc1cccc(N=Nc2ccc3cccnc3c2O)c1	·	0	86*	11	36
O=C(NNC(=S)Nc1ccc(F)cc1F)c1ccco1	·	0	-29	1	-90
CCOC(=O)Cc1csc(NC(=S)NC(=O)c2ccccc2)n1	52*	0	33	-17	-4
Cc1cc(C)nc(-n2nc(C)cc2NC(=O)c2ccc(S(=O)(=O)N3CCOCC3)cc2)n1	·	0	-17	·	33
O=C(Cn1cnc([N+](=O)[O-])n1)NC1CC1	0.49	0	?	-2	68*
CC12CC3CC(C)(C1)CC(C(=O)NCc1ccncc1)(C3)C2	·	0	3	-1	·
O=C(c1cc(COc2ccc(F)cc2Cl)on1)N1CCCCCC1	·	0	-4	1	-22
CC(C)(C)OC(=O)C[C@@H]1C/C=C\C[C@@H](CC(=O)N[C@@H](CO)Cc2ccccc2)C(=O)NC[C@@H](c2ccccc2)OC1=O	·	0	·	65*	·
O=[N+]([O-])c1ccc(-c2csc3[n+]2CCS3)cc1	·	0	-2	-2	80*
CCCn1nc(C(=O)OCC(=O)c2c(N)n(C)c(=O)n(C)c2=O)c2ccccc2c1=O	-2	0	19	61*	24
COc1cc(C=C(c2nc3ccccc3s2)c2nc3ccccc3s2)ccc1O	-1.7	0	-5	-3	-4
CC(C)N1CC(C(=O)Nc2ccc(Cl)c(Cl)c2)CC1=O (configuration not stated)	·	0	-3	10	41
CCn1c(-c2cc(-c3cccc(OC)c3)nc3ccccc23)n[nH]c1=S	2.7*	0	23	-4	92*
Cc1cccc(-n2c(CNC(=O)c3ccc(S(=O)(=O)N4CCCCC4)cc3)n[nH]c2=S)c1	·	0	-7	-2	-56
CC(CCc1ccccc1)NC(=O)CN1CCN(c2ccc(O)cc2)CC1 (configuration not stated)	-0.45	0	95*	-8	28
O=C(COc1cccc2c1CCNC2=O)Nc1ccc(F)cc1	·	·	-4	51*	·
Cc1cccc(OCc2n[nH]c(=S)o2)c1	-4.8	0	39	5	98*
S=C(Nc1ccccc1Cl)N1CCCCCC1	-0.38	0	-10	4	-4
O=c1cc(-c2ccncc2)oc2ccccc12	0.27	0	5	53*	-7
CCC1(c2ccccc2)NC(=O)N(CC(=O)Nc2cc(S(=O)(=O)N3CCCCC3)ccc2OC(C)C)C1=O (configuration not stated)	·	0	3	-3	·
CC(=O)N(c1ccccc1)C(C(=O)c1ccccc1)c1ccccc1 (configuration not stated)	·	·	·	1	·
CC1(C)CC(=O)c2c(oc3cc(O)c(O)cc23)C1	0.12	0	-33	90*	48
COc1ccccc1NC(=O)c1oc2ccccc2c1NC(=O)c1cc(OC)c(OC)c(OC)c1	0.43	0	8	4	·
COc1cc(NC(=O)c2ccccc2-c2ccccc2)cc(OC)c1OC	0.047	0	-6	·	21
CC(/C=C/c1ccco1)=N/NC(=O)CNc1ccccc1C	-0.99	0	-27	2	-10
CC1CCC(C(C)C)C(OC(=O)C[n+]2cc(-c3ccc(Cl)cc3)n3c2CCCCC3)C1 (configuration not stated)	0.1	0	95*	-26	32
